An excerpt weighted towards active compounds, which were near 2.2% of everything screened.
SKN-1 inh: inhibitors of C. elegans SKN-1; inhibition, % at 21.8 µM; 360,000 tested, 0.49% active; AID 624304; C. elegans VP596 Pgst-4::GFP/RFP ratio, acrylamide-induced, 24 h;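 active = interference check ratio from 0.5 to 1.5 plus GFP to RFP signal ratio inhibition reaching or exceeding a fixed threshold, cut at about 30% in these data, passing the limit was not always enough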
Mot1-301 SUMO: SUMOylation pathway inhibition by Mot1-301 growth rescue; S. cerevisiae Mot1-301 growth rescue, ATP luminescence, 38.5C; percent above DMSO median, 100 means doubled; growth rescue, % at 18.8 µM; 320,000 tested, 1% active;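 active = every valid replicate shows activation above 250% relative to neutral control wells; inactive = the rest, any valid replicate at or below 250%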;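 also: OY570 slx delta 5 strain wells were the positive control but not used for scaling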
HGIII-sPLA2 inh: Blocks human group III sPLA2 activity | Q9NZ20 | QFRET BODIPY PC-A2 liposome hydrolysis, fluorescence | inhibition, % at 12.2 µM | 370,000 tested, 0.56% active;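 active = inhibition above mean plus 3 SD of compounds lying within the high and low control bounds, cut at about 19% in these data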;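 also: 0% = median of test compound wells and 100% = no enzyme DMSO wells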
Target sequence (Q9NZ20 whole entry, looked up): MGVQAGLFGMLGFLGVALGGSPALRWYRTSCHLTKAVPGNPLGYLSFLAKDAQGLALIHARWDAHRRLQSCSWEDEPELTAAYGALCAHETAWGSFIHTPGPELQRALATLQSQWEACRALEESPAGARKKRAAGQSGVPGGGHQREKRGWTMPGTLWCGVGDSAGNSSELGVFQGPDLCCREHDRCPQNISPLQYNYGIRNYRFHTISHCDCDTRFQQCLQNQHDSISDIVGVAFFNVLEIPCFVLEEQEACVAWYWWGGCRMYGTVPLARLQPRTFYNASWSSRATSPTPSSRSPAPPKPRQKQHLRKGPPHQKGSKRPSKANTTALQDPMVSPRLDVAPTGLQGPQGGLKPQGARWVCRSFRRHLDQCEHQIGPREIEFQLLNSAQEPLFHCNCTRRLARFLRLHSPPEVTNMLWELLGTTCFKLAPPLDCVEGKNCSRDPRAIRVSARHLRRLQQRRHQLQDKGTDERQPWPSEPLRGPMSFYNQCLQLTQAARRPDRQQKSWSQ
Efflux pump mplx: antifungal efflux pump inhibition, Nile Red retention; 330,000 tested, 0.44% active; S. cerevisiae Candida pump triplex; inhibition, % at 10 µM;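 active = plate passing quality check with inhibition over a set limit, or well fluorescence over plate mean plus 4 SD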;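 also: Nile Red retained in pooled yeast measured as flow cytometry median fluorescence; 0% = buffer negative control and 100% = Enniatin B positive control; higher means more Nile Red kept so more efflux inhibition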
Mot1 SUMO dose: yeast SUMO pathway inhibition in dose response | shares compounds with Mot1-301 SUMO | S. cerevisiae Mot1-301 galactose growth, ATP luminescence, 24 h; -100 = growth of slx-deleted rescue strain | growth activity, percent, % at 42 µM | 2,300 tested, under 10 active | AID 493004;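 active = Signal drops as the depositor expects, and the fitted half-maximal dose is no more than ten times the top valid tested dose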;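 also: more negative values mean stronger growth rescue toward the control strain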
Active calls of the source: *; · = not tested or not shown; + = active, no number; [ ] = remark or other dose.

SMILES | SKN-1 inh | Mot1-301 SUMO | HGIII-sPLA2 inh | Efflux pump mplx | Mot1 SUMO dose
CCn1c(C)c(C(C)=O)c(N2CCN(c3ccc(F)cc3)CC2)nc1=S | -4 | 917* | 6 | 0 | 0
CNC(=O)c1ccccc1NC(=O)c1c(O)c2c([nH]c1=O)CCCC2 | -9 | 522* | 2 | 0 | 0
O=C1c2[nH]nc(-c3ccccc3)c2C(c2ccc(F)cc2)N1Cc1ccccc1 (centres undefined) | · | · | -14 | · | ·
Cc1ccnc(NC(c2cccnc2)c2ccc3cccnc3c2O)c1 (centres undefined) | 13 | + | 16 | 0 | -1
CN(Cc1cnn(-c2ccc(F)cc2)c1)C(=O)[C@H]1O[C@@H](n2ccc(=O)[nH]c2=O)[C@H](O)[C@@H]1O | 2 | · | -2 | · | ·
O=[N+]([O-])c1ccc(N/N=C/c2ccc(O)c(O)c2O)c(S(=O)(=O)N2CCOCC2)c1 | 0 | · | 3 | · | ·
N#Cc1c(NC(=O)c2ccc(Cn3cc(Br)cn3)o2)sc2c1CCCCC2 | 19 | 9 | -8 | 0 | ·
O=C(c1cccc(S(=O)(=O)NCc2ccccc2)c1)N1CCN(c2ccccc2Cl)CC1 | -1 | · | -38 | · | ·
CCOc1ccc(N2CC(C(=O)Nc3c(C)n(C)n(-c4ccccc4)c3=O)CC2=O)cc1 (centres undefined) | 1 | · | 1 | 0 | ·
CC(NC(=O)/C(C#N)=C/c1ccc([N+](=O)[O-])o1)c1ccccc1 (centres undefined) | 19 | 146 | -10 | 1 | ·
O=S(=O)(NCc1ccccc1)c1ccc(S(=O)(=O)N(Cc2ccccn2)Cc2ccco2)cc1 | -5 | 841* | -14 | 0 | 0
CC(=O)c1ccc(Nc2cc(C)nc3ccccc23)cc1 | 8 | 574* | -5 | 0 | 0
Cc1cccn2c(=O)c3cc(C(=O)NCCc4ccccc4)sc3nc12 | 10 | 798* | 5 | 1 | 0
Cc1ccc(C)c(S(=O)(=O)N2CCN(C(=O)Cn3[nH]c(=O)c4ccccc4c3=O)CC2)c1 | 7 | -9 | -1 | 0 | ·
COc1cccc2[nH]c(=O)c(-c3ccccc3)cc12 | -4 | 453* | 9 | 0 | -1
N#CCCn1nc2c(c1N)CCC2 | 1 | · | 4 | · | ·
O=C1CC(c2ccccc2)c2ccc(O)cc2O1 (centres undefined) | 18 | + | -4 | 0 | 0
C[C@@H]1CN([C@@H](C)CO)C(=O)c2cc(C3=CCCCC3)cnc2O[C@H]1CN(C)C(=O)Nc1cccc(F)c1 | 13 | · | -9 | · | ·
CCOC(=O)NNC(=O)CCn1c2c(c3ccccc31)CCCC2 | -4 | 960* | 0 | 0 | 0
COc1ccc(F)cc1S(=O)(=O)n1nc(C)cc1C | -12 | 234 | 6 | 0 | ·
c1ccc(-c2csc(N3CCN(c4ccccn4)CC3)n2)cc1 | 47* | 699* | 10 | 0 | 0
CC(CC(=O)c1cccs1)CC(=O)c1cccs1 | 1 | 24 | -1 | 0 | ·
CC(C)c1ccc2c(c1)CCC1C(C)(CN)CCCC21C (centres undefined) | 19 | 617* | 19 | 0 | -2
CC(=O)NNC(=O)CCn1c2c(c3ccccc31)CCCC2 | -13 | 3 | -6 | 0 | ·
CCOC(=O)CSC1=C(C#N)C(c2sccc2C)C(C(C)=O)=C(C)N1 (centres undefined) | 10 | -4 | 4 | 0 | ·
SMILES | SKN-1 inh | Mot1-301 SUMO | HGIII-sPLA2 inh | Efflux pump mplx | Mot1 SUMO dose
COc1ccc(CN(C)C(=O)c2sccc2-c2ccccc2)c(OC)c1 | 2 | 485* | 3 | 0 | 0
COC(=O)NNC(=O)c1ccc(Cl)cc1Cl | 4 | -20 | 0 | 0 | ·
CCCCCCCN1C(Nc2ccccc2)=NC[C@@H]1CC(C)C | 14 | 611* | -5 | 0 | -1[21 µM]
COC(=O)C1=C(C)N(Cc2cccc(C(F)(F)F)c2)C(=NCc2ccc(OC)cc2)NC1c1ccccc1C(F)(F)F (centres undefined) | · | · | -7 | · | ·
CC(C)CCn1c(C(C)O)nc2ccccc21 (centres undefined) | 3 | 433* | -1 | 0 | 0
Cc1nc2ccc(NC(=O)CCS(=O)(=O)c3ccccc3)cc2s1 | -1 | 4 | -2 | 0 | ·
CCCCNC(=O)C1(C)CCC(=O)N1c1cc(C(C)(C)C)nn1C (centres undefined) | -1 | · | 7 | · | ·
CCn1c2ccccc2c2cc(/C=N/NC(=O)c3cccc(C)c3)ccc21 | 45* | 31 | -26 | 0 | ·
COc1cc(C(=O)NCC(=O)Nc2c(C)cccc2C)ccc1OCc1ccccc1 | 5 | 4 | -7 | 0 | ·
S=C(NCCc1ccccc1)Nc1ccccc1Cl | -4 | 530* | 14 | 0 | 0
Cn1c(=O)nc2n(Cc3ccccc3)c3ccccc3cc-2c1=O | 6 | 417* | 0 | 0 | -1
